Data reported in PubChem BioAssay (NCI).
About 79,000 compounds went through this panel and 15% of them were active in at least one assay; those are over-represented in the sample as a whole. A number with no mark means an inactive call. The source made the active and inactive calls. Cut-off read from the data, not from the text of the source: active = growth inhibition above about 70%; inactive = the rest.

Assays:
[1] = NCI Yeast Anticancer Drug Screen. Data for the rad50 strain (AID 155);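 note: 0% = growth of vehicle-only cultures of the same strain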; details: S. cerevisiae rad50 strain growth inhibition, stronger effect = higher value
Procedure, shortened: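 Compounds were tested on a yeast strain with an engineered DNA damage repair alteration; the reported value is growth inhibition normalised to vehicle treatment.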

[2] = NCI Yeast Anticancer Drug Screen. Data for the mec2-1 strain (AID 157); details: S. cerevisiae mec2-1 strain, stronger effect = higher value
Procedure, shortened: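 Vehicle-treated cultures served as reference for growth inhibition of compound-exposed mec2-1 yeast.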

[3] = NCI Yeast Anticancer Drug Screen. Data for the sgs1 mgt1 strain (AID 161);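 note: 0% = growth of cultures given vehicle only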; details: S. cerevisiae sgs1 mgt1 strain, stronger effect = higher value
Procedure, shortened: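 Inhibition of yeast growth, normalised to vehicle-treated controls, is reported for a strain bearing genetic alterations in DNA damage repair.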

[4] = NCI Yeast Anticancer Drug Screen. Data for the cln2 rad14 strain (AID 165);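 note: 0% = growth equal to vehicle treated cultures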; details: S. cerevisiae cln2 rad14 strain, stronger effect = higher value
Procedure, shortened: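 Each compound was tested on cln2 rad14 yeast. Inhibition of growth was calculated against vehicle-exposed controls.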

[5] = NCI Yeast Anticancer Drug Screen. Data for the bub3 strain (AID 167); details: S. cerevisiae bub3 mutant strain, stronger effect = higher value
Procedure, shortened: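 Growth of a checkpoint-deficient yeast mutant is measured after compound exposure. Values represent inhibition relative to vehicle.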

[6] = NCI Yeast Anticancer Drug Screen. Data for the mlh1 rad18 strain (AID 175); details: S. cerevisiae mlh1 rad18 strain growth inhibition, stronger effect = higher value
Procedure, shortened: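 Vehicle-treated cultures served as the reference for growth inhibition in a yeast strain carrying DNA damage repair alterations exposed to each compound.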

[7] = at 5.0 µM (retest, dose inferred, filed as 0.5)
[8] = at 50.0 µM (retest, dose inferred, filed as 5.0)

Row | SMILES | growth inhibition [1, 7] | growth inhibition [1, 8] | growth inhibition ([1]; at 50.0 µM) | growth inhibition [2, 7] [%] | growth inhibition [2, 8] | growth inhibition ([2]; at 50.0 µM) | growth inhibition [3, 7] | growth inhibition [3, 8] | growth inhibition ([3]; at 50.0 µM) | growth inhibition [4, 7] [%] | growth inhibition [4, 8] | growth inhibition ([4]; at 50.0 µM) | growth inhibition [5, 7] | growth inhibition [5, 8] | growth inhibition ([5]; at 50.0 µM) | growth inhibition [6, 7] | growth inhibition [6, 8] | growth inhibition ([6]; at 50.0 µM)
1 | CC(C)(C)c1ccc(Sc2ncnc3ccccc23)cc1 | 4% | 78% (active) | 90.8% (active) | 21 | 90% (active) | 89.3% (active) | 2% | 89% (active) | 89.5% (active) | -1 | 81% (active) | 71.2% (active) | 3% | 90% (active) | 92.5% (active) | -6% | 87% (active) | 91.6% (active)
2 | Cc1ccc(C)c2c3c([nH]c12)-c1ccccc1CC3 | 1% | 3% | 98.5% (active) | -3 | 2% | 92.8% (active) | -4% | 10% | 83.5% (active) | -1 | 7% | 80% (active) | 0% | 4% | 96.7% (active) | 6% | 9% | 94.8% (active)
3 | C=C(CN(C)C)C(=O)c1ccc(OC2OC(COC(C)=O)C(OC(C)=O)C(OC(C)=O)C2OC(C)=O)cc1 (configuration not stated) | -1% | 2% | -5.65% | 0 | 5% | -18.4% | 3% | -43% | -8.8% | 7 | 2% | 10.4% | 15% | 4% | -3.75% | 5% | 2% | -18.9%
4 | CCCCC(/C=N\NC(=O)c1ccc[n+](C)c1)=C/c1ccccc1 | 18% | 1% | 88.3% (active) | 1 | -3% | 95.4% (active) | -6% | -3% | 88.7% (active) | -2 | -5% | 18.5% | -4% | -7% | 94.5% (active) | -1% | 16% | 90.6% (active)
5 | CC(C)N1C(=O)c2ccccc2S1(Cl)c1ccccc1 (configuration not stated) | 2% | 0% | 97.5% (active) | -6 | 6% | 96.8% (active) | 4% | -3% | 94.5% (active) | -2 | 2% | 88.2% (active) | -7% | -6% | 98.5% (active) | -2% | 4% | 98.3% (active)
6 | c1ccc2c(c1)OCC(CNCCNCC1COc3ccccc3O1)O2 (configuration not stated) | 51% | 69% | 72% (active) | 69 | 79% (active) | 57.9% | 70% (active) | 86% (active) | 87.5% (active) | 45 | 63% | 87% (active) | 43% | 55% | 58.3% | 75% (active) | 74% (active) | 67.2%
7 | CC(C)CCCC(C)C1CCC2C3C=CC4=CCCCC4(C)C3CCC12C (configuration not stated) | -18% | 95% (active) | 97.6% (active) | 3 | 98% (active) | 94.8% (active) | -8% | 96% (active) | 8.35% | -5 | 94% (active) | 93% (active) | -4% | 93% (active) | 91.2% (active) | 31% | 98% (active) | 98.1% (active)
8 | CCOC(=O)c1[nH]cc(C)c1-c1ccc2c(-c3ccccc3)nc3ccccc3n12 | 5% | 65% | 44.8% | 7 | 61% | 64.2% | 3% | 70% (active) | 60.4% | 12 | 81% (active) | 38.8% | 9% | 79% (active) | 40.6% | 12% | 73% (active) | 69%
9 | CCCCCCCCCCCCCCNCC(OCC)OCC | 69% | 98% (active) | 90.7% (active) | 62 | 99% (active) | 93.4% (active) | 83% (active) | 99% (active) | 93.2% (active) | 61 | 98% (active) | 90.5% (active) | 75% (active) | 99% (active) | 91.5% (active) | 85% (active) | 98% (active) | 91% (active)
10 | O=C(NC(OCc1ccccc1)(C(F)(F)F)C(F)(F)F)OCc1ccccc1 | -14% | 98% (active) | 96% (active) | -5 | 92% (active) | 91% (active) | -9% | 98% (active) | 93.7% (active) | 11 | 96% (active) | 94.8% (active) | 13% | 95% (active) | 94.5% (active) | 2% | 98% (active) | 96.5% (active)
11 | COc1ccc(/C=C2/C(=O)ON=C2C)cc1OC | -15% | 35% | 93.3% (active) | -14 | 48% | 85.5% (active) | -14% | 48% | 89.1% (active) | -12 | 17% | 42.7% | -3% | 55% | 94.6% (active) | -9% | 61% | 79.2% (active)
12 | O=Cc1[nH]c(=S)[nH]c(=O)c1CCCc1ccccc1 | -15% | 79% (active) | 95.8% (active) | -7 | 90% (active) | 78.2% (active) | 15% | 97% (active) | 98.5% (active) | 17 | 92% (active) | 82.3% (active) | 5% | 95% (active) | 85% (active) | 11% | 97% (active) | 98.2% (active)
13 | CCN1CCNc2c3cc(OC)ccc3nc3c([N+](=O)[O-])ccc1c23 | -10% | 37% | 42.2% | -19 | 7% | 15.2% | -9% | 0% | 39.8% | -2 | 40% | 7.8% | 1% | 2% | -3.6% | -41% | 41% | 71.7% (active)
14 | COc1ccccc1C(c1cc2c(cc1O)OCO2)N1CCOCC1 (configuration not stated) | -15% | 97% (active) | 99% (active) | -20 | 98% (active) | 98.6% (active) | -8% | 98% (active) | 85.3% (active) | -12 | 51% | 77.4% (active) | 15% | 99% (active) | 31.9% | 6% | 98% (active) | 42.4%
15 | CC(C)=NNc1ncnc2nc[nH]c12 | 11% | 3% | 12.5% | -1 | -11% | 19.1% | -4% | -13% | -28.8% | 4 | -3% | 25.6% | 5% | 2% | 6.9% | -14% | 3% | -7.5%
16 | COC(=O)c1ccc2ccccc2c1C(=O)c1ccc(F)cc1 | -1% | 94% (active) | 96.8% (active) | 2 | 96% (active) | 95.5% (active) | 4% | 95% (active) | 96.2% (active) | 11 | 90% (active) | 61.7% | 25% | 97% (active) | 97.4% (active) | 2% | 95% (active) | 95% (active)
17 | O=S(=O)(c1ccc(NC(=S)NCc2ccncc2)cc1)N1CCCCC1 | -30% | -2% | 15.5% | -11 | -43% | -13.6% | -14% | -13% | 10.7% | 2 | 16% | 5.3% | -31% | -18% | 9.35% | -27% | -8% | 6.9%
18 | NCCCNCc1c2ccccc2c(CNCCCN)c2ccccc12 | 6% | 6% | 10.7% | -7 | -7% | 43.4% | 1% | 1% | 58.9% | 24 | 24% | 56.1% | 15% | 15% | 33.8% | 4% | 4% | 74.5% (active)
19 | O=C(O)C(Br)C(Br)C(=O)Nc1ccc(Cl)c(Cl)c1 (configuration not stated) | 91% (active) | 99% (active) | 96.3% (active) | 52 | 99% (active) | 98.1% (active) | 85% (active) | 99% (active) | 96.8% (active) | 25 | 99% (active) | 84.7% (active) | 96% (active) | 100% (active) | 98.8% (active) | 48% | 99% (active) | 96% (active)
